Measurements: PubChem BioAssay
Where “and” joins values, the source holds several entries; their conditions need not be identical. Identical values can stand only once. Results filed as inconclusive are left out. Calls of active or inactive are those of the source. Unless noted, no cut-off is given here; in the data, nearly all actives have AC50 up to about 26 µM.

What was measured:
[1] = P. berghei load reduction in hepatocytes – cell-based, HepG2, luciferase luminescence, HepG2 viability, primary screen (AID 624349; in the data active = parasite load remaining mostly below about 12%, no sharp cut-off; inactive = mostly above about 10%;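 note: 100% = mean of DMSO negative control wells on the same plate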); conditions: P. berghei liver stage in HepG2, luciferase luminescence, concentration not given here; parasite load remaining: stronger effect = lower value; viability: measured here: HepG2 viability without parasites
[2] = Wnt pathway potentiators raising nuclear beta-catenin – imaging, WNT3A-conditioned medium, mouse C2C12, NPC library, primary screen (AID 1117326; in the data active = nuclear beta-catenin stimulation mostly above about 4.2%, no sharp cut-off; inactive = mostly below about 10%; note: reference of the scale not given here); conditions: stronger effect = higher value
[3] = stimulators of insulin release from INS-1E, primary screen, cell-based, 5 mM glucose, NPC library (AID 1117329;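 active = compound raises insulin release from rat beta cells at 5 mM glucose, no numeric limit stated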; note: reference of the scale not given here); conditions: rat INS-1E insulin secretion, at 10 µM, stronger effect = higher value
[4] = growth inhibition of GSK3B-pretreated HCT116 cells – cell-based, CellTiter-Glo, 0.2 to 20 µM (AID 1117336;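 active = compounds lowering colon cancer cell viability after pretreatment blocking the GSK3B kinase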); conditions: HCT116 viability after GSK3B inhibitor, at 20 µM, stronger effect = higher value
[5] = inhibition of endothelial tube formation, primary screen, imaging, VEGF stimulated, CD31 staining, tube area, NPC library (AID 1117340;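 active = compound that reduces growth-factor-driven endothelial tube area in a mixed cell culture, no cutoff stated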); conditions: VEGF-stimulated ADSC/ECFC co-culture, at 10 µM, stronger effect = higher value
[6] = GLP1 release stimulators, primary, NCI-H716, NPC library (AID 1117341;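 active = compound raises GLP1 secretion from the human gut endocrine cells, with no numeric limit stated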; note: reference of the scale not given here); conditions: NCI-H716 cells, at 10 µM, stronger effect = higher value
[7] = HCT116 colon cancer cell growth inhibition, primary screen, CellTiter-Glo luminescence, NPC library (AID 1117342;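 active = compounds that lower survival of HCT116 colon cancer cells in the luminescence readout, no numeric limit stated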); conditions: at 20 µM (top of the series)
[8] = reduced SW480 viability measured with CellTiter-Glo, NPC library, primary (AID 1117343;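 active = compounds that lower viability of the colon cancer cells in the luminescence readout, with no numeric limit stated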); conditions: CellTiter-Glo luminescence; at 20 µM (top of the series) unless noted
[9] = NPC library primary testing for decreased DLD-1 cell viability via CellTiter-Glo (AID 1117346;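 active = compounds that lower survival of DLD-1 colon cancer cells in the luminescence readout, no cutoff given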); conditions: DLD-1 viability, CellTiter-Glo luminescence; at 20 µM (top of the series)
[10] = viability loss in pontine glioma line – cell-based, SU-DIPG-XXV, MIPE5.0, CellTiter-Glo, qHTS, dose response (AID 1347065); conditions: CellTiter-Glo ATP luminescence;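 note: cells exposed to compound for 48 hours before ATP readout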
[11] = JHH-DIPG-1 glioma cell viability, MIPE5.0 library, CellTiter-Glo luminescence, qHTS (AID 1347067); conditions: JHH-DIPG-1 glioma viability, CellTiter-Glo ATP luminescence;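 note: cells exposed to compound for 48 hours before readout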
[12] = growth inhibition of DIPG cells – cell-based, MIPE5.0 library, qHTS (AID 1347068; cut-off not given, nearly all actives have IC50 up to about 30 µM;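 for IC50: cells exposed to compound for 48 hours before viability readout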); conditions: SU-DIPG-XXV viability
[13] = viability loss with induced miR-34 in A549 – imaging, A549 dox-inducible miR-34, nuclei and caspase counts, primary screen (AID 1347080;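 active = compounds whose cell count with miR-34 switched on is under 0.7 times the count with it off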); conditions: A549 miR-34 inducible, Hoechst nuclei count, 48 h
[14] = MELAS cybrid and Rieske KO viability enhancers – cell-based, MELAS cybrids, Rieske KO mouse fibroblasts, CellTiter-Glo, primary screen (AID 1508586;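 active = mean z-score across replicates of 1.96 or higher in either the MELAS or the Rieske mutant cell line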;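 note: z relative to plate mean and SD of compound and empty wells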); conditions: low glucose
[15] = viability loss in pontine glioma line – cell-based, JHH-DIPG-1, MIPE4.0, CellTiter-Glo, qHTS, dose response (AID 1347062; cut-off not given, nearly all actives have AC50 up to about 27 µM;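 for AC50: cells exposed to compound for two days before readout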); conditions: JHH-DIPG-1 viability, CellTiter-Glo ATP luminescence
[16] = blockers of cellular phospholipid synthesis – cell-based, LOPAC library, screen 4, primary screen (AID 1347384; call rule not given here); conditions: animal cells, phospholipid biosynthesis inhibition screen; at 10 µM
[17] = galactose survival enhancers in mitochondrial complex I cybrids – cell-based, galactose medium, ATP luminescence, primary screen (AID 1645843;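 active = z-score of at least 1.8 in each of two replicates, scored against plate mean and spread of sample wells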;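 note: positive z means more ATP and so rescue of galactose-driven cybrid death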); conditions: complex I mutant cybrid cells, 72 h, stronger effect = higher value
[18] = viability loss in pontine glioma line – cell-based, SU-DIPG-IV, MIPE4.0, CellTiter-Glo, qHTS, dose response (AID 1347063; cut-off not given, nearly all actives have AC50 up to about 30 µM;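 note: compound exposure lasted 48 hours before the viability readout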); conditions: CellTiter-Glo ATP luminescence
[19] = growth inhibition of DIPG cells – cell-based, MIPE4.0 library, CellTiter-Glo luminescence, qHTS (AID 1347066; cut-off not given, nearly all actives have AC50 up to about 30 µM;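 note: cells exposed to compound for 48 hours before readout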); conditions: SU-DIPG-VI viability, CellTiter-Glo ATP luminescence
[20] = stronger effect = lower value, cell number ratio, induced over uninduced
[21] = measured here: relative caspase fold change +Dox/-Dox
[22] = measured here: total cells with miR-34 induction, stronger effect = lower value
[23] = measured here: total cells without miR-34 induction
[24] = MELAS cybrid survival, CellTiter-Glo 48 h, stronger effect = higher value
[25] = Rieske KO mouse fibroblast survival, CellTiter-Glo 72 h

CN1CCCN=C1/C=C/c1cccs1
-0.214: z-score [14, 25]
47.1% and 90.3%: viability [1]
1.06: fold change [13, 21]
0%: nuclear beta-catenin stimulation ([2]; stimulation, at 2 µM)
9190: cell count [13, 22]
9990: cell count [13, 23]
inactive: parasite load remaining [1] 31.2% and 87.7% | nuclear beta-catenin stimulation ([2]; at 10 µM) 1.3% | insulin secretion stimulation [3] 0.75% | viability decrease [4] 6.6% | tube area decrease [5] -9.9% | GLP1 secretion stimulation [6] 1.8% | inhibition of viability [7] 13.5% | viability decrease (inhibition) [8] 4.9% | viability decrease (inhibition) [9] -4.2% | outcome [10] | outcome [11] | outcome [12] | fold change [13, 20] 0.92 | z-score [14, 24] 0.267

CC(C)(C)C(=O)Oc1ccc(S(=O)(=O)Nc2ccccc2C(=O)NCC(=O)O)cc1
9900: cell count [13, 23]
1.11: fold change [13, 21]
inactive: nuclear beta-catenin stimulation ([2]; at 10 µM) 0.7% | insulin secretion stimulation [3] 0% | tube area decrease [5] -2.9% | GLP1 secretion stimulation [6] 0.3% | inhibition of viability [7] 24.1% | viability decrease (inhibition) [9] 3.4% | outcome [15] | outcome [12] | fold change [13, 20] 1.07 | outcome [16] | z-score [17] 0.85
10600: cell count [13, 22]
1.7%: nuclear beta-catenin stimulation ([2]; stimulation, at 2 µM)
active: viability decrease [4] 66% | viability decrease (inhibition) [8] 70%

Clc1ccc(C(Cn2ccnc2)OCc2ccc(Sc3ccccc3)cc2)c(Cl)c1 (centres undefined)
inactive: nuclear beta-catenin stimulation ([2]; at 10 µM) 8.8% | insulin secretion stimulation [3] 6.2% | GLP1 secretion stimulation [6] 16%
active: viability decrease [4] 110% | tube area decrease [5] 110% | inhibition of viability [7] 112% | viability decrease (inhibition) [8] 132% | viability decrease (inhibition) [9] 101% | AC50 [18] 16.6 µM
0%: nuclear beta-catenin stimulation ([2]; stimulation, at 2 µM)

N[C@@H](Cc1c[nH]c2ccc(O)cc12)C(=O)O
0.787: fold change [13, 21]
10300: cell count [13, 22]
9860: cell count [13, 23]
3.9%: nuclear beta-catenin stimulation ([2]; stimulation, at 2 µM)
inactive: nuclear beta-catenin stimulation ([2]; at 10 µM) 1.6% | insulin secretion stimulation [3] 2.1% | viability decrease [4] -0.3% | tube area decrease [5] 1.7% | GLP1 secretion stimulation [6] 3.1% | inhibition of viability [7] 2.5% | viability decrease (inhibition) [8] -17.1% | viability decrease (inhibition) [9] -5.7% | outcome [18] | outcome [10] | outcome [19] | outcome [11] | outcome [12] | fold change [13, 20] 1.04 | outcome [16] | z-score [17] 0.37

C=CC(=O)Nc1cc2c(Nc3ccc(F)c(Cl)c3)ncnc2cc1OCCCN1CCOCC1
inactive: insulin secretion stimulation [3] 1.6% | GLP1 secretion stimulation [6] 2.8%
9.2%: nuclear beta-catenin stimulation ([2]; stimulation, at 2 µM)
active: nuclear beta-catenin stimulation ([2]; at 10 µM) 45.9% | viability decrease [4] 108% | tube area decrease [5] 43.3% | inhibition of viability [7] 112% | viability decrease (inhibition) [8] 130% | viability decrease (inhibition) [9] 101% | AC50 [15] 18.7 µM | AC50 [18] 5.9 µM | AC50 [10] 6.61 µM | AC50 [19] 14.8 µM | AC50 [11] 9.34 µM | IC50 [12] 5.25 µM

CCC1=C[C@@H]2CN(C1)Cc1c([nH]c3ccccc13)[C@@](C(=O)OC)(c1cc3c(cc1OC)N(C)[C@H]1[C@@](O)(C(=O)OC)[C@H](OC(C)=O)[C@]4(CC)C=CCN5CC[C@]31[C@@H]54)C2
inactive: parasite load remaining [1] 30.5% | insulin secretion stimulation [3] 2.25% | GLP1 secretion stimulation [6] 2.5% | fold change [13, 20] 0.917 | z-score [14, 24] -2.16 | z-score [17] -2.04
1.02: fold change [13, 21]
1.89: z-score [14, 25]
2030: cell count [13, 23]
85%: viability [1]
72.7%: nuclear beta-catenin stimulation ([2]; stimulation, at 2 µM)
1860: cell count [13, 22]
active: nuclear beta-catenin stimulation ([2]; at 10 µM) 60.8% | viability decrease [4] 103% | tube area decrease [5] 106% | inhibition of viability [7] 94.3% | viability decrease (inhibition) [8] 91.4% | viability decrease (inhibition) [9] 76.7% | AC50 [15] 0.0132 µM | AC50 [10] 0.204 µM | AC50 [11] 0.144 µM | IC50 [12] 1.15 µM

COCCCN1CCC(NC(=O)c2cc(Cl)c(N)c3c2OCC3)CC1
8080 and 7810: cell count [13, 22]
inactive: nuclear beta-catenin stimulation ([2]; at 10 µM) 0.7% | insulin secretion stimulation [3] 1% | viability decrease [4] -4.2% | tube area decrease [5] -8% | GLP1 secretion stimulation [6] 1.9% | inhibition of viability [7] 3.4% | viability decrease (inhibition) [8] -13.9% | viability decrease (inhibition) [9] -4.2% | outcome [15] | outcome [11] | outcome [12] | fold change [13, 20] 0.972 and 1.31 | z-score [14, 24] -0.321 and -0.32
-2%: nuclear beta-catenin stimulation ([2]; stimulation, at 2 µM)
8300 and 5970: cell count [13, 23]
-0.104 and -0.205: z-score [14, 25]
0.687 and 0.593: fold change [13, 21]
active: AC50 [19] 23.5 µM

Cc1nnc(C(=O)NC(C)(C)c2nc(C(=O)NCc3ccc(F)cc3)c(O)c(=O)n2C)o1
inactive: nuclear beta-catenin stimulation ([2]; at 10 µM) -0.2% | insulin secretion stimulation [3] 2.5% | viability decrease [4] -5.9% | tube area decrease [5] 13.9% | GLP1 secretion stimulation [6] -0.3% | inhibition of viability [7] 1% | viability decrease (inhibition) [8] 31.6% | viability decrease (inhibition) [9] 6.7% | outcome [18] | outcome [10] | outcome [19] | outcome [12] | fold change [13, 20] 0.902 | z-score [14, 24] -0.159
0.5%: nuclear beta-catenin stimulation ([2]; stimulation, at 2 µM)
1.04: fold change [13, 21]
7710: cell count [13, 22]
8560: cell count [13, 23]
-0.0651: z-score [14, 25]

NCCCC(N)(C(=O)O)C(F)F (centres undefined)
8420: cell count [13, 22]
0.834: fold change [13, 21]
inactive: nuclear beta-catenin stimulation ([2]; at 10 µM) -0.1% | insulin secretion stimulation [3] -2.2% | viability decrease [4] 6.2% | tube area decrease [5] -6.3% | GLP1 secretion stimulation [6] 2.8% | inhibition of viability [7] 12.2% | viability decrease (inhibition) [9] 36% | outcome [15] | outcome [18] | outcome [10] | outcome [11] | outcome [12] | fold change [13, 20] 1.13 | outcome [16] | z-score [17] 0.11
7470: cell count [13, 23]
active: viability decrease (inhibition) [8] 65.3%
-0.3%: nuclear beta-catenin stimulation ([2]; stimulation, at 2 µM)

CC(=O)N[C@H]1[C@H]([C@H](O)[C@H](O)CO)OC(C(=O)O)=C[C@@H]1N=C(N)N
0.5%: nuclear beta-catenin stimulation ([2]; stimulation, at 2 µM)
inactive: nuclear beta-catenin stimulation ([2]; at 10 µM) 0.9% | insulin secretion stimulation [3] -2.6% | viability decrease [4] -14.4% | tube area decrease [5] 7.8% | GLP1 secretion stimulation [6] -2.9% | inhibition of viability [7] -2.4% | viability decrease (inhibition) [8] 19.9% | viability decrease (inhibition) [9] 2.95% | outcome [15] | outcome [18] | outcome [19]
